Compound activity deposited in PubChem BioAssay by National Center for Advancing Translational Sciences (NCATS).
Only some compounds are listed: those with a hit (about 4.2% of all), similar ones and a draw of the others.
TRPV1 ag – activates the human vanilloid receptor TRPV1 | activation, % at 8.33 µM | 0.19% of 320,000 active | AID 540275 | TRPV1-expressing cells, Fluo-8 calcium influx, agonist mode | Q8NER1; in the data active means activation above about 80%; inconclusive means between about 30% and that limit; further: 0% is about no effect
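Cells expressing TRPV1 were dye-loaded with Fluo-8 and read kinetically: 10 s baseline, 3 min after compound (agonist portion), then 2 min after EC20 capsaicin (allosteric enhancer portion). Calcium-bound dye fluorescence at 480/520 nm.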
D1 potentiator – potentiators of human D1 dopamine receptor. P21728. HEK293 TREx D1 cells, calcium flux, dopamine EC20 potentiation. potentiation, % at 10 µM. 0.036% of 360,000 active. AID 504651; in the data active means potentiation above about 30%; further: 0% is about no effect
Target sequence (P21728 whole entry, looked up): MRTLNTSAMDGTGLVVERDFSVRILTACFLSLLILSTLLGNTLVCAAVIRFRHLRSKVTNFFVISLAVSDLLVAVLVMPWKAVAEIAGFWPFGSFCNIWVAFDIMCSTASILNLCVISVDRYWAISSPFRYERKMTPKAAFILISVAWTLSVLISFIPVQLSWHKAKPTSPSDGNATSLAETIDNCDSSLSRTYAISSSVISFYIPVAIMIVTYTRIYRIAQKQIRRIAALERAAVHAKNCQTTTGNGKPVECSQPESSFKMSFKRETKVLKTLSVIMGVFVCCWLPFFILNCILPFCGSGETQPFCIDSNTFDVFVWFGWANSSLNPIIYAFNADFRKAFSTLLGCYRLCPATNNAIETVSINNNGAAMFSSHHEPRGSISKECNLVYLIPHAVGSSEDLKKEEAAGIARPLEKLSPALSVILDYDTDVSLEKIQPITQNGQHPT
D1 ag – activates the human D1 dopamine receptor; activation, % at 2 µM; P21728; 1% of 360,000 active; HEK293 T-REx D1 cells, calcium flux, agonist mode; in the data active means activation above about 30%; further: 0% is about no effect
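Agonism was scored from calcium flux recorded over 180 s (1 read/s) after pintool compound addition, following a 10-cycle baseline. Cells were inducible force-coupled HEK293 TREx D1, plated overnight at 30 C and loaded with no-wash calcium dye.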
D1 antagonist – antagonists of human D1 dopamine receptor; 3.2% of 360,000 active; HEK293 TREx D1 cells, calcium flux, dopamine EC80; active compounds read low; activity change, negative = inhibition, % at 10 µM; in the data active means activity change below about -30%; further: on the % scale 0 is the no-effect control and ±100 the full control effect
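Using tetracycline-induced force-coupled D1 Hek293 cells and a calcium dye, signals were followed for 180 s after compound, then for 180 s after EC80 dopamine, to detect inhibitors.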
TRPV1 potentiator – potentiators of human vanilloid receptor 1 (TRPV1) | Q8NER1 | TRPV1-expressing cells, Fluo-8 calcium influx, capsaicin EC20 potentiation | potentiation, % at 8.33 µM | 0.02% of 320,000 active | AID 540277; in the data active means potentiation above about 80%; inconclusive means between about 30% and that limit; further: 0% is about no effect
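Fluo-8 calcium influx in TRPV1-expressing cells, kinetic read (ex 480/em 520 nm). Compound added and read 3 min for agonist activity, followed by capsaicin at EC20 final and 2 min further read for enhancement.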
Numbers without * were called inactive.

Cc1ccc(CCNC(=O)C(CC(C)C)NS(=O)(=O)c2ccc3c(c2)oc(=O)n3C)cc1 (stereo unspecified) was read as D1 potentiator -1.4, D1 ag 5.3 and D1 antagonist 7.7.
For COc1ccc(CNC(=S)Nc2cc(C)ccc2C)cc1 the results were TRPV1 ag 20.1, D1 potentiator -1.8, D1 ag 1.3, D1 antagonist -10.8 and TRPV1 potentiator -6.5.
For COC(=O)c1ccc(Nc2nnc(-c3ccc(C)c(S(=O)(=O)N4CCN(C)CC4)c3)c3ccccc23)cc1 the results were D1 potentiator -0.5, D1 ag -1.9 and D1 antagonist -6.8.
For O=C(COc1ccc(Cl)cc1)NCc1nnc(SCC(=O)Nc2ccccc2)o1 the results were TRPV1 ag -0.5, D1 potentiator 1.9, D1 ag -0.7, D1 antagonist 0.1 and TRPV1 potentiator -0.8.
For Cc1cccc(N2CCN(S(=O)(=O)c3ccc(-c4cc(C(F)(F)F)on4)s3)CC2)c1C the results were D1 potentiator -3.5, D1 ag 2.4 and D1 antagonist 15.1.
`CN1CCCc2cc3c(C(F)(F)F)cc(=O)oc3nc21` gave TRPV1 ag 17.7, D1 potentiator -1.2, D1 ag 53.4*, D1 antagonist 2.1 and TRPV1 potentiator -17.5.
Cc1ccc(OCc2nnc(-c3ccccc3)o2)cc1 was read as D1 potentiator -0.9, D1 ag 4.1 and D1 antagonist 2.7.
Screening CCCOc1ccc(N2C(=O)CC(NCc3ccncc3)C2=O)cc1 (stereo unspecified) returned TRPV1 ag -2.0, D1 potentiator 1.4, D1 ag 0.9, D1 antagonist -58.6* and TRPV1 potentiator -17.1.
Cc1nc(-c2ccccc2)sc1CCNC(=O)C(=O)Nc1ccc(F)c(Cl)c1 was read as D1 potentiator -4.2, D1 ag 7.4 and D1 antagonist 1.4.
For COc1ccc(NCc2cc3cc4c(cc3n(CC(=O)Nc3cc(C)ccc3C)c2=O)OCCO4)cc1 the results were D1 potentiator -1.3, D1 ag 3.0 and D1 antagonist 5.2.
Screening CC(C)c1ccc(N(C(=O)c2snc(C(N)=O)c2N)C(C(=O)NCC2CCCO2)c2ccc(N(C)C)cc2)cc1 (stereo unspecified) returned TRPV1 ag 6.3, D1 potentiator 2.6, D1 ag 57.0*, D1 antagonist 48.1 and TRPV1 potentiator -13.3.
CCC(=O)Nc1cnc(NC(=O)c2cccc(F)c2)cc1C was read as TRPV1 ag 2.8, D1 potentiator -5.6, D1 ag 8.4, D1 antagonist 8.1 and TRPV1 potentiator -8.4.
CCOC(=O)N1CCN(C(=O)CSc2ccc(C(F)(F)F)cc2[N+](=O)[O-])CC1 was read as TRPV1 ag -0.4, D1 potentiator -9.2, D1 ag 5.6, D1 antagonist 3.0 and TRPV1 potentiator 10.2.
`Clc1cccc(N2CCN(c3nc4ccccc4n4nnnc34)CC2)c1` gave D1 potentiator 2.3, D1 ag 4.8 and D1 antagonist 2.4.
For COc1ccc(-c2cc(=O)c3cc(OCC(=O)OC(C)C)ccc3o2)cc1 the results were D1 potentiator -1.4, D1 ag 18.9 and D1 antagonist -60.3*.
For O=C(NC12CC3CC(CC(C3)C1)C2)c1ccc([N+](=O)[O-])o1 the results were TRPV1 ag 23.1, D1 potentiator -0.6, D1 ag 0.7, D1 antagonist -48.2* and TRPV1 potentiator -19.2.
Screening CCOC(=O)CSc1nc2ccc(NC(=O)c3ccc(Cl)cc3)cc2s1 returned D1 potentiator -1.0, D1 ag 10.7 and D1 antagonist -21.8.
COc1ccc(CCNc2ncnc3c2cnn3-c2cccc(Cl)c2)cc1 was read as D1 potentiator -3.7, D1 ag 2.9 and D1 antagonist -15.9.
Screening Cc1ccc(C(=O)Nc2ccc(C(=O)N/N=C/c3ccccn3)cc2)cc1 returned TRPV1 ag 1.6, D1 potentiator -11.1, D1 ag 2.3, D1 antagonist -38.1* and TRPV1 potentiator -6.3.
For CCOC(=O)Cc1cc(=O)[nH]c(/N=C(\N)Nc2ccc(C)cc2C)n1 the results were TRPV1 ag 9.7, D1 potentiator -31.5, D1 ag 3.6, D1 antagonist -38.0* and TRPV1 potentiator -9.1.
For COc1cc(NC(=O)Cc2nn(C)c(=O)c3ccccc23)cc(OC)c1 the results were TRPV1 ag inconclusive, D1 potentiator 2.0, D1 ag 11.4, D1 antagonist -29.1 and TRPV1 potentiator -10.5.
`Fc1ccc(NC(=S)NN2CCOCC2)cc1Cl` gave TRPV1 ag 1.3, D1 potentiator -2.9, D1 ag 3.6, D1 antagonist -32.3* and TRPV1 potentiator 2.8.
For COC(=O)c1ccccc1NC(=O)CNc1ccc(F)c(S(=O)(=O)N2CCOCC2)c1 the results were TRPV1 ag 6.6, D1 potentiator 2.4, D1 ag -0.2, D1 antagonist -50.8* and TRPV1 potentiator 1.1.
`CSc1ncccc1C(=O)N1CCCC(C(=O)c2ccc3ccccc3c2)C1` (stereo unspecified) gave TRPV1 ag 6.7, D1 potentiator -6.0, D1 ag 27.0, D1 antagonist -9.8 and TRPV1 potentiator -5.1.
Cc1ccc(C(=O)NC(=S)N2CCN(c3ccccc3F)CC2)cc1 was read as TRPV1 ag 20.4, D1 potentiator -4.0, D1 ag 1.3, D1 antagonist -42.3* and TRPV1 potentiator -5.0.
COc1ccccc1N1CCN(C(=O)CN2C(=O)COc3ccc(S(=O)(=O)N4CCCC4)cc32)CC1 was read as D1 potentiator -2.7, D1 ag 2.5 and D1 antagonist -5.1.
Cn1cc(S(=O)(=O)N2CCCC2)cc1C(=O)Nc1ccc(C(F)(F)F)cc1 was read as D1 potentiator -2.0, D1 ag 33.2* and D1 antagonist -0.3.
CN1CC2(C)OC(=O)C(Cl)=C2CC1c1ccccc1 (stereo unspecified) was read as TRPV1 ag 2.2, D1 potentiator -5.6, D1 ag 2.8, D1 antagonist -54.7* and TRPV1 potentiator 3.5.
CC(=O)Nc1ccc(S(=O)(=O)NCCNS(=O)(=O)c2ccc(NC(C)=O)cc2)cc1 was read as TRPV1 ag 1.2, D1 potentiator -4.0, D1 ag 0.4, D1 antagonist 4.1 and TRPV1 potentiator inconclusive.
`CCOC(=O)c1c(C)[nH]c(C)c1S(=O)(=O)NCCN1CCN(c2ccccc2F)CC1` gave TRPV1 ag 4.3, D1 potentiator -20.2, D1 ag 2.1, D1 antagonist -79.4* and TRPV1 potentiator 15.3.
`COc1ccc(-n2ncc(C(=O)N3CCc4ccccc4C3)c2C2CCN(C(=O)OC(C)(C)C)CC2)cc1` gave D1 potentiator 0.3, D1 ag 0.2 and D1 antagonist 3.8.
`Cc1ccccc1C(=O)OCc1cc(=O)n2c(C)csc2n1` gave D1 potentiator -0.1, D1 ag 5.7 and D1 antagonist 6.9.
Screening COCc1nn2c(N)c(C#N)cnc2c1-c1ccccc1 returned TRPV1 ag 0.1, D1 potentiator -3.8, D1 ag -0.1, D1 antagonist 0.1 and TRPV1 potentiator 9.3.
Cc1cccc(OCC(=O)NCC2(N3CCN(C)CC3)CCCCC2)c1 was read as D1 potentiator 5.5, D1 ag 5.8 and D1 antagonist 5.0.
`Cc1cccc(N2CCN(C(=O)Cn3ncc4c5ccccc5n(C)c4c3=O)CC2)c1C` gave D1 potentiator -2.0, D1 ag -1.1 and D1 antagonist 0.6.
